What all share (test): DAPPL (digital affinity profiling via proximity ligation, sequencing); 10 mM Tris-HCl pH 7.5, 50 mM NaCl, 1 mM DTT, 4% glycerol, room temperature, 30 min; GST-TFs on glutathione beads, 16-mer random dsDNA library, 0.1% formaldehyde crosslink after washing; high values mean tight binding
What all share (settings): protein: recombinant; tags: N-terminal GST; dsDNA, one strand shown

One assay concerns the target T1, FLI1 (Homo sapiens, UniProt Q01543 1-452).
T1 sequence: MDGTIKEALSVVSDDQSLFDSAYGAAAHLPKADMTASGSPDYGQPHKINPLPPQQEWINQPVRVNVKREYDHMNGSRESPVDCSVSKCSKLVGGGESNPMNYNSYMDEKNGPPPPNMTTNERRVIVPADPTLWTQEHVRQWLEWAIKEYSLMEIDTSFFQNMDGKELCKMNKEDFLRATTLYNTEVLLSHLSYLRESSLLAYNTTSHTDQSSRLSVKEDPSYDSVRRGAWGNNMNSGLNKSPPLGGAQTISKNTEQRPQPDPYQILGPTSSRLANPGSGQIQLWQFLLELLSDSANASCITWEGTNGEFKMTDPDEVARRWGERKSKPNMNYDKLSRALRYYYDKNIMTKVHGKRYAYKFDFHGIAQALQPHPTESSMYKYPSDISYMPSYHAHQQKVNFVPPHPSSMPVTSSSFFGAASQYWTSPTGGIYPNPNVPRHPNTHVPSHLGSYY
In outline:
(§1)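 Each value of binding signal is a hexamer's read frequency for a factor divided by the same hexamer's frequency in the tag-only sample. Barcoded, bead-captured GST fusions of human transcription factors made in yeast were pooled with that sample and incubated with 200 nmole of a random double-stranded 16-mer DNA library in Tris/NaCl/DTT/glycerol buffer at room temperature for 30 min. Washing, 0.1% formaldehyde crosslinking, proximity ligation, PCR and Illumina NextSeq500 sequencing followed.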

In the next assay the target is T2, ELK1 (Homo sapiens, UniProt P19419 1-428).
T2 sequence: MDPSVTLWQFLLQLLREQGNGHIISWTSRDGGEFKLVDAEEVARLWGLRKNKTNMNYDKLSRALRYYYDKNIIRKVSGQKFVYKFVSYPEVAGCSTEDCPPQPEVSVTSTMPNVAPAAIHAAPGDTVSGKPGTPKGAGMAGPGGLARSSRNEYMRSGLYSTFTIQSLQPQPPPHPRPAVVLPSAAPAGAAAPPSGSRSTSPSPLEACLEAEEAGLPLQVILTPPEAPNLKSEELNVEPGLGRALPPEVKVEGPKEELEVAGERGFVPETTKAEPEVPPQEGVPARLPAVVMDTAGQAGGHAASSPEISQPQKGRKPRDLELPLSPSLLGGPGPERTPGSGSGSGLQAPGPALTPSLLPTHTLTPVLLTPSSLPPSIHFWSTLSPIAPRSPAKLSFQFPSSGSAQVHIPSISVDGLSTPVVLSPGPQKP
In outline:
as §1

The next assay concerns the target T3, GABPA (Homo sapiens, UniProt Q06546 1-454).
T3 sequence: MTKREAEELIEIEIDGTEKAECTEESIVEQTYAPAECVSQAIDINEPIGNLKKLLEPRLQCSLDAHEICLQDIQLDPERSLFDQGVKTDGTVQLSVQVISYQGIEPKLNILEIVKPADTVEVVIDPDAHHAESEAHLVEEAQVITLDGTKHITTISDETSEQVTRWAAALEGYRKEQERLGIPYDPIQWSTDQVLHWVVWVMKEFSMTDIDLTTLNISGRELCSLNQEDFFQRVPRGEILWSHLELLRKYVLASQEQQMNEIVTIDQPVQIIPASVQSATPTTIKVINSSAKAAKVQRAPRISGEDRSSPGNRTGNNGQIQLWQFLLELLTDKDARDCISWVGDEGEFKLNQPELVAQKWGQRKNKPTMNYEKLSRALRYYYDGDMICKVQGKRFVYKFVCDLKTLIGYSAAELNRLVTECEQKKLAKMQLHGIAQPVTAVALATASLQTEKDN
The method, boiled down: as §1

The target in the next assay is T4, ERG (Homo sapiens, UniProt P11308 1-479).
T4 sequence: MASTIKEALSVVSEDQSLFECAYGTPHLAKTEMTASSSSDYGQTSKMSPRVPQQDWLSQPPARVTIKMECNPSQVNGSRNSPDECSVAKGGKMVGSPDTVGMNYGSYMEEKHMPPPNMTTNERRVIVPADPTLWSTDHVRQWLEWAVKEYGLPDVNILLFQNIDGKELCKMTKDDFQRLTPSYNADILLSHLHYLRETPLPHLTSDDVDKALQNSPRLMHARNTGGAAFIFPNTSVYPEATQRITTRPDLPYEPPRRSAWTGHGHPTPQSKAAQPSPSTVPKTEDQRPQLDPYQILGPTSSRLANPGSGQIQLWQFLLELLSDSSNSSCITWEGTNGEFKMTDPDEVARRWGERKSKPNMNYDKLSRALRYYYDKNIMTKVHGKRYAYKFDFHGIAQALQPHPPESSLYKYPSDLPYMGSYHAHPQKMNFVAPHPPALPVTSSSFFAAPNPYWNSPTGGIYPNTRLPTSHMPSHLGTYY
In outline: as §1

For a further assay, the target named is ELF1 (Homo sapiens, UniProt P32519 1-619). In outline: as §1
In the next assay the target is T5, EHF (Homo sapiens, UniProt Q9NZC4 1-300).
T5 sequence: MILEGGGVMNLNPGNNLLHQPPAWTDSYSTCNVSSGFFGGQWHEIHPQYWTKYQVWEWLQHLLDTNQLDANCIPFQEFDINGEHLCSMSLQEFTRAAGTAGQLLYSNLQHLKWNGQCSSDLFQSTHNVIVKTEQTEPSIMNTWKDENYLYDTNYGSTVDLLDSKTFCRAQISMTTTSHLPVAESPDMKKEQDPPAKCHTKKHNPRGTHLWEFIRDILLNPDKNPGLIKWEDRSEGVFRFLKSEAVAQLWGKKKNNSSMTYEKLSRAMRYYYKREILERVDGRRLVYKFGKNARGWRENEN
The method, boiled down:
as §1

The target in another assay is SPI1 (Homo sapiens, UniProt P17947 1-270). In outline:
as §1

For another assay, the target named is SPIB (Homo sapiens, UniProt Q01892 1-262). The method, boiled down: as §1
In the next assay the target is T6, ELK3 (Homo sapiens, UniProt P41970 1-407).
T6 sequence: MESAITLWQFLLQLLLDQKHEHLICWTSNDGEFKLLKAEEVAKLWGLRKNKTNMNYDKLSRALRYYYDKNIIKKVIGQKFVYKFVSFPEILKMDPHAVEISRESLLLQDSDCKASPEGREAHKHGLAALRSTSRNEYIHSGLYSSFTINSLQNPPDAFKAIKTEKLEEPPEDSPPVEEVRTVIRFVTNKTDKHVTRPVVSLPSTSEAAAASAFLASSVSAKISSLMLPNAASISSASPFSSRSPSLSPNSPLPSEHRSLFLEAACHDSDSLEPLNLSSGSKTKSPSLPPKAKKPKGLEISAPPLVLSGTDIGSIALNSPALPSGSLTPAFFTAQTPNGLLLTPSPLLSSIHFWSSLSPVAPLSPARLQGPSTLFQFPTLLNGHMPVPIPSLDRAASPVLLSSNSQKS
The method, boiled down:
as §1

A further assay has as its target T7, FEV (Homo sapiens, UniProt Q99581 1-238).
T7 sequence: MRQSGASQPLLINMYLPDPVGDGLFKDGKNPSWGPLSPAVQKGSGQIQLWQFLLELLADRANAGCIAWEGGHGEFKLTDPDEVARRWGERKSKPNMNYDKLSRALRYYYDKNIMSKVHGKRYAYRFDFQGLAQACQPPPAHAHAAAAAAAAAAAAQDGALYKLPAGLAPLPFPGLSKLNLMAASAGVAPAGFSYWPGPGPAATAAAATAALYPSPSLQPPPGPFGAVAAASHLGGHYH
In outline:
as §1

The target of another assay is ETV5 (Homo sapiens, UniProt P41161 1-510). The method, boiled down: as §1
A further assay concerns the target T8, SPIC (Homo sapiens, UniProt Q8N5J4 1-248).
T8 sequence: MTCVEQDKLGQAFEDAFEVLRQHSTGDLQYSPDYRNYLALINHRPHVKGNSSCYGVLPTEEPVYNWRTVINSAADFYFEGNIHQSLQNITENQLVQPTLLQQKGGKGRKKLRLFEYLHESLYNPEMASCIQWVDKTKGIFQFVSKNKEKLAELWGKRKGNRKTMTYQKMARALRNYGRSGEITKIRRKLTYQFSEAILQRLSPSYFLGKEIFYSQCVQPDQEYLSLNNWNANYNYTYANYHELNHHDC
The method, boiled down:
as §1

In a further assay the target is ELF4 (Homo sapiens, UniProt Q99607 1-663). In outline: as §1
Another assay has as its target T9, ELK4 (Homo sapiens, UniProt P28324-2 1-405).
T9 sequence: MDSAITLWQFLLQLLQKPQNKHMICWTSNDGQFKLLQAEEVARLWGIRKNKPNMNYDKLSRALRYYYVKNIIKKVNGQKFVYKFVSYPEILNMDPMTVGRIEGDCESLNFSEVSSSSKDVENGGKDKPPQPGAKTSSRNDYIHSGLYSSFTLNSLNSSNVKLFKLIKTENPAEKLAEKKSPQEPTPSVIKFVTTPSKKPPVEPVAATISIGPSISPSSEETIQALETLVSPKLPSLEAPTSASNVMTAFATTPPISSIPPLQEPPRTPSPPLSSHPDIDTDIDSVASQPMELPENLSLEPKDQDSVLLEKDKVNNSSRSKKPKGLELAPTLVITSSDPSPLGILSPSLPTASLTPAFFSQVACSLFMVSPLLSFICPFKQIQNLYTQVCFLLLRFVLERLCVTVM
In outline:
as §1

The next assay deals with T10, ETV2 (Homo sapiens, UniProt O00321 1-342).
T10 sequence: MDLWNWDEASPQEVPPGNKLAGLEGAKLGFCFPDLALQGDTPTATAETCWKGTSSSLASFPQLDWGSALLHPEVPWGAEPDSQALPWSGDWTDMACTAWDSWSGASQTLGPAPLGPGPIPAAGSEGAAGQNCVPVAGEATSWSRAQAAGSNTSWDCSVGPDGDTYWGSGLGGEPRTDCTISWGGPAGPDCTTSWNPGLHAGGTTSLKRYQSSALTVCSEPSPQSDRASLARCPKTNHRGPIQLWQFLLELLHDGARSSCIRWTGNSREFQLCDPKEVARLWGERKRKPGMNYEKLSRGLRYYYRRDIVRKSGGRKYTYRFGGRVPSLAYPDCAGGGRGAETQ
The method, boiled down: as §1

For a further assay, the target named is T11, ELF3 (Homo sapiens, UniProt P78545 1-371).
T11 sequence: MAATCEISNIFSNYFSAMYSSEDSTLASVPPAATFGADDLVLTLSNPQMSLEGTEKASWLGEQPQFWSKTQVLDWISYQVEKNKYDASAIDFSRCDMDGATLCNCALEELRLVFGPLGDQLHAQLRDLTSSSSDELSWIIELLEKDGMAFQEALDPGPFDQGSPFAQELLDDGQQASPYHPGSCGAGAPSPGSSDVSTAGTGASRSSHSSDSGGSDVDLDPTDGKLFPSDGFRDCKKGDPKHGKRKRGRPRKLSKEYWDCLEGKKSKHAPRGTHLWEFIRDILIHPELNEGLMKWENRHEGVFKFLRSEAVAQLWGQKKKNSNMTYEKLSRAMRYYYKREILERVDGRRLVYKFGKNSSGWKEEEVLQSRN
In outline:
as §1

The target in a further assay is ETV1 (Homo sapiens, UniProt P50549 1-477). The method, boiled down: as §1

The values that follow come from paper PMC7862700, “An all-to-all approach to the identification of sequence-specific readers for epigenetic DNA modifications on cytosine”.

Chain of ETV1 (P50549 whole entry): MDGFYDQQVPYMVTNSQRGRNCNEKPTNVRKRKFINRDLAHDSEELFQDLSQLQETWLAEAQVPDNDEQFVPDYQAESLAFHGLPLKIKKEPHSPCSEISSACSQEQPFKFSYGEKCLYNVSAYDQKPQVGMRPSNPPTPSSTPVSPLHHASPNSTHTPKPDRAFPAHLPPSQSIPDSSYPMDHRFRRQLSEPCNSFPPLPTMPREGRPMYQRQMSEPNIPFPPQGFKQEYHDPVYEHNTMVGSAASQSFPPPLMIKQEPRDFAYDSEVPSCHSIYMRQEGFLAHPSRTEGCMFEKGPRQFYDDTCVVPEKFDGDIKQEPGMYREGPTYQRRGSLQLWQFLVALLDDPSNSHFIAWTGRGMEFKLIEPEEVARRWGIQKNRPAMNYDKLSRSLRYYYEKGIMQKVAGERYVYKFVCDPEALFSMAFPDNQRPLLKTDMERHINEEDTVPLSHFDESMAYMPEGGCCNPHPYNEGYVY
Chain of ELF1 (P32519 whole entry): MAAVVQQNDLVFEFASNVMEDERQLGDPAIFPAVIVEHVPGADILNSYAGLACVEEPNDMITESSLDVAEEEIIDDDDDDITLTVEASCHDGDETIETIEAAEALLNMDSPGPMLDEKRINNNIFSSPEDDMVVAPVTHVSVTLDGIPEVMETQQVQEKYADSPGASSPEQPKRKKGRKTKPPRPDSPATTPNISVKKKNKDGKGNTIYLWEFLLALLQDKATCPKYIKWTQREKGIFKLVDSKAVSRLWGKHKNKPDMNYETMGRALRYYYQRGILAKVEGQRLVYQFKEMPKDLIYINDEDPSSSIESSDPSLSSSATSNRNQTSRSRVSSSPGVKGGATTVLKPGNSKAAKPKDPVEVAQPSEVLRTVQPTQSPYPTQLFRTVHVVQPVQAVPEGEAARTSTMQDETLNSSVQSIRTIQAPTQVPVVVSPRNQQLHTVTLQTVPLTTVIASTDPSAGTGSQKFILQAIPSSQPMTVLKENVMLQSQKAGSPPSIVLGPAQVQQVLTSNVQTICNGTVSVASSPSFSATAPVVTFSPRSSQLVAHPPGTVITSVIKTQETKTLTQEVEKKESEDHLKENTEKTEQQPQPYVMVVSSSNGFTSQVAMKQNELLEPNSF
Chain of ELF4 (Q99607 whole entry): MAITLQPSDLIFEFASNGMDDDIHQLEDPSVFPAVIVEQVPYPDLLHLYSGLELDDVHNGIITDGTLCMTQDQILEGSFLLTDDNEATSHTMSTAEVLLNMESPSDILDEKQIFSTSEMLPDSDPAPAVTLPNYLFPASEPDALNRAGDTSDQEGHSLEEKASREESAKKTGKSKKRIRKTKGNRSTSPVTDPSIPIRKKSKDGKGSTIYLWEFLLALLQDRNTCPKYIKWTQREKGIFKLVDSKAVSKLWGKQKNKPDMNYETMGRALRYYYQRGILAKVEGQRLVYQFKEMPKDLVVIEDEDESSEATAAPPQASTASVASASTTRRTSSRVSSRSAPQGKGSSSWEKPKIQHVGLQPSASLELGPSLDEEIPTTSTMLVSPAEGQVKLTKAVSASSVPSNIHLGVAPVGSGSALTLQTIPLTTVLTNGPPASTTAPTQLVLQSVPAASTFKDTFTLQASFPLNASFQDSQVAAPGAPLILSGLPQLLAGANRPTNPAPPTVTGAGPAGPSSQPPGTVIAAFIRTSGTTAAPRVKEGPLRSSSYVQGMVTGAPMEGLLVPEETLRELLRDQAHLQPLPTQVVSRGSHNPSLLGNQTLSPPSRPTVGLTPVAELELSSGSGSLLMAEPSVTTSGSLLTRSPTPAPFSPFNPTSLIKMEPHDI
Chain of ETV5 (P41161 whole entry): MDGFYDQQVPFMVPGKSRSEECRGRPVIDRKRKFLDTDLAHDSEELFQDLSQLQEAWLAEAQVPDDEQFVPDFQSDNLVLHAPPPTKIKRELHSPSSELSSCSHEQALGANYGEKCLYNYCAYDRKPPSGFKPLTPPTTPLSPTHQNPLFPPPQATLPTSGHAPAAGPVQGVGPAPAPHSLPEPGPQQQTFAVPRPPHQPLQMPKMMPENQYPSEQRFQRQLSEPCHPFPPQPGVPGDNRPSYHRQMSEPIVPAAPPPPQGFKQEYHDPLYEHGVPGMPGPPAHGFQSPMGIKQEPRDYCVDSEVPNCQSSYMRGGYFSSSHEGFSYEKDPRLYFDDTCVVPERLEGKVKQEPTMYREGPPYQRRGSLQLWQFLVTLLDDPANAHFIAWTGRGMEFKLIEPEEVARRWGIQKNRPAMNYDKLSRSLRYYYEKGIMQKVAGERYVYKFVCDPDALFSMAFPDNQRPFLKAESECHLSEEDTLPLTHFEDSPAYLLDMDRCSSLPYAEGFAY
Chain of SPIB (Q01892 whole entry): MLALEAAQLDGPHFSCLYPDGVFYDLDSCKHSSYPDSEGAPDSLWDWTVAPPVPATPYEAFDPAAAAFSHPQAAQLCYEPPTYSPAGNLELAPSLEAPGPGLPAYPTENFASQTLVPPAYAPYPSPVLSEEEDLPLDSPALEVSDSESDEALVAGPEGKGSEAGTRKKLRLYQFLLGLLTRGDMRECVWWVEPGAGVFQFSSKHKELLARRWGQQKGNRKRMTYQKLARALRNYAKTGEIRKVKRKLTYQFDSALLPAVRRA

On to GGACAT, for which the binding signal with FLI1 is 1.19 fold enrichment (6-mer frequency, TF over GST control); with ELK1, 1.19 fold enrichment (6-mer frequency, TF over GST control); in the assay with GABPA, 1.24 fold enrichment (6-mer frequency, TF over GST control); in the assay with ERG, 1.24 fold enrichment (6-mer frequency, TF over GST control); with ELF1, 1.19 fold enrichment (6-mer frequency, TF over GST control); with EHF it was 1.19 fold enrichment (6-mer frequency, TF over GST control). Also, the binding signal with SPI1 was 1.13 fold enrichment (6-mer frequency, TF over GST control); in the assay with SPIB it was 1.14 fold enrichment (6-mer frequency, TF over GST control); in the assay with ELK3, 1.19 fold enrichment (6-mer frequency, TF over GST control); with FEV it was 1.56 fold enrichment (6-mer frequency, TF over GST control); with ETV5 it was 1.18 fold enrichment (6-mer frequency, TF over GST control); with SPIC, 1.28 fold enrichment (6-mer frequency, TF over GST control). Further, the binding signal with ELF4 is 1.11 fold enrichment (6-mer frequency, TF over GST control); with ELK4, 1.07 fold enrichment (6-mer frequency, TF over GST control); in the assay with ETV2 it was 1.16 fold enrichment (6-mer frequency, TF over GST control); with ELF3, 1.24 fold enrichment (6-mer frequency, TF over GST control); with ETV1, 1.23 fold enrichment (6-mer frequency, TF over GST control).
